High-throughput results (PubChem)
KB-V1 MDR tox: kills drug-selected multidrug resistant KB-V1 cells. AID 1347076. 400,000 tested, 3.4% active. Potency, µM (series often up to 46.1 µM), most hits filed as cytotoxic. KB-V1 MDR cells viability, CellTiter-Glo, 72 h; note: % is set by controls: 0 for no effect and ±100 for the full control effect; nearly all actives have a fitted effect of over 60% in size
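qHTS viability screen in drug-selected KB-V1 MDR cells: 72 h compound treatment at 37 degrees C, ATP luminescence end point.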
MCF10A rereplic: inducers of DNA re-replication in MCF 10A breast cells. MCF 10A DNA re-replication, Hoechst nuclear intensity, 48 h. Potency, µM (series often up to 46.1 µM), for the others: at the top dose activity, positive = re-replication, most hits filed as activators. 350,000 tested, 2.9% active. AID 624296; note: % of control where 0% means no effect; nearly all actives have a fitted effect of over 50% in size
SW480 rereplic: DNA re-replication induction in SW480 cells; Potency, µM (top dose mostly 46.1 µM), for inactives: at the top dose re-replication activation, most hits filed as activators; 340,000 tested, 1.8% active; SW480 DNA re-replication, Hoechst DNA content imaging, 48 h; AID 624297; note: % of control where 0% means no effect; nearly all actives have a fitted effect of over 55% in size
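First, 250 cells per well were seeded. Next, compound or vehicle (23 nL) was pinned in, plates sat 48 hr at 37 C. Finally Hoechst was added for 40 min before fluorescence scanning.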
HT1080 IDH1KD tx: kills HT-1080 cells with IDH1 knockdown; AID 686971; HT-1080 IDH1 knockdown viability, ATP luminescence, 48 h; Potency, µM (doses to about 46.1 µM), for the others: at the highest dose activity, negative = toxicity, hits mostly cytotoxic; 360,000 tested, 2% active;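 note: 0% = DMSO wells and -100% = cell-free medium wells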
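In this qHTS, HT-1080 cells depleted of IDH1 are exposed for 48 h at 37 °C to compound titrations. Toxicity is scored from CellTiter-Glo luminescence, with DMSO as full viability and medium alone as none.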
HT1080NT lethal: kills 2HG-producing HT-1080-NT fibrosarcoma cells. HT-1080-NT fibrosarcoma viability, CellTiter-Glo ATP luminescence, 48 h. Potency, µM (highest dose often 46.1 µM), inactives show at the top dose activity, negative = less viability, actives largely listed as cytotoxic. 360,000 tested, 1.6% active. AID 686970;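 note: NT is the 2HG producing partner of a matched IDH1 knockdown line; 0% = DMSO-treated cells and -100% = media-only wells without cells; nearly all actives have a fitted effect of over 55% in size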
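750 cells/well, RPMI + 5% FBS; 2 h settle, compound pin-transfer, 48 h at 37 degrees C. CellTiter-Glo 10 min RT, luminescence. Normalized to DMSO and media-only wells.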
KB-3-1 tox: kills parental KB-3-1 adenocarcinoma cells; Potency, µM (doses to about 46.1 µM), usual class: cytotoxic; KB-3-1 viability, CellTiter-Glo ATP luminescence, 72 h; 400,000 tested, 1.4% active; note: % is set by controls: 0 for no effect and ±100 for the full control effect; nearly all actives have a fitted effect of over 60% in size
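72 h, 37 °C compound treatment of KB-3-1 parental cells; CellTiter-Glo added, 10 min, luminescence read. Data corrected against DMSO-only plates and normalized before curve fitting.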
* marks the source's active call; other numbers are inactive results; i = inactive; ? = inconclusive; . = not tested or not shown; ! = a repeat was not active; [ ] = another dose, or the depositor's remark. Sampled rows, rich in hits. Any-hit rate of the full collection: about 8%. Calls come from the whole dose curve; as a rule, active = well fitted curve in the direction sought with a large enough effect; inconclusive = small, poorly fitted or top-dose-only effect, or another doubt; inactive = no such curve, though single readings can be large; an effect the other way counts as inactive or inconclusive. Potency is the fitted concentration of half-maximal effect.

SMILES	KB-V1 MDR tox	MCF10A rereplic	SW480 rereplic	HT1080 IDH1KD tx	HT1080NT lethal	KB-3-1 tox
CCCN1CNc2c(c(=O)[nH]c(=S)n2CCc2cccc(OC)c2OC)C1	.	.	.	12.8%	2.3%	.
COc1cccc(-c2cc(=O)c3cc(NC(=O)c4ccccc4)ccc3[nH]2)c1	i	5.8µM*	2.91µM*	3.66µM*	3.66µM*	1.64µM*
O=S(=O)(c1ccc2c(c1)CCCC2)N1CCN(c2nc(-c3cccs3)nc3ccccc23)CC1	i	.	.	.	.	?
CC(C)n1c(C(=O)OCC(=O)NCc2ccc3c(c2)OCO3)cc2occc21	i	1.8%	16.3%	7.1%	12.5%	i
COc1cc2c(cc1OC)C(=S)NC(C)(C)C2	i	0.0%	?	?	10µM*	i
COc1ccc(C(=O)Nc2nccs2)cc1[N+](=O)[O-]	i	-2.5%	13.1%	0.4%	20.1%	i
CCCCCCCCCCCCCCCC[n+]1cccc2ccccc21	23.1µM*	18.4µM*	?	8.2µM*	6.51µM*	?
O=C(c1nn(Cc2ccccc2)c(=O)c2ccccc12)N1CCc2ccccc2C1	?	4.7%	0.2%	-1.0%	3.6%	i
C=CCN1C(=O)/C(=C\c2ccc(Cl)cc2)N=C1SCC(=O)NCCC	?	-3.2%	-6.9%	-4.1%	-1.9%	i
CC1=CC(C)(C)Nc2ccc(Cc3ccc4c(c3)C(C)=CC(C)(C)N4)cc21	i	29.1µM*	0.7%	-17.4%	-15.1%	i
COc1ccc(NS(=O)(=O)c2cc(-c3cnc(C4CC4)o3)ccc2C)cc1	?	5.8µM*	?	20.6µM*	?	13µM*
CCc1c(C(=O)Nc2ncn(Cc3cccc(C)c3)n2)csc1C	i	2.6%	-0.8%	-14.0%	8.0%	i
CC(C)(C)C(=O)Nc1ccccc1C(=O)Nc1cc(Cl)ccc1Cl	16.4µM*	17.9%	-1.9%	-0.5%	3.7%	i
COc1cc(-c2noc(C3CCCN(C(=O)c4c(F)cccc4F)C3)n2)cc(OC)c1OC (stereo not given)	i	23.6%	0.3%	1.1%	1.5%	i
COc1ccc(NC(=O)c2ccc3c(=O)n4nc(Nc5ccccc5C)sc4nc3c2)cc1Cl	i	.	.	.	.	i
Cn1c(C(=O)NCc2ccc3c(c2)OCO3)cc2sccc21	16.4µM*	-7.2%	3.8%	-29.3%	-28.0%	i
CC(C)(C)OC(=O)N1CCC(c2c(C(=O)Nc3ccc4c(c3)OCCO4)cnn2-c2ccccc2)CC1	i	.	.	.	.	i
CC(C)Cn1c(-c2csc3ccccc23)n[nH]c1=S	16.4µM*	11.2%	5.7%	1.1%	-3.7%	i
COc1cccc(CN2CCN(C(=O)c3cc(-c4cccnc4)nc4ccc(C)cc34)CC2)c1	23.1µM*	3.4%	0.0%	-11.8%	-18.4%	i
COc1ccccc1N1CCN(c2nc(-c3ccc(C)cc3)nc3ccccc23)CC1	i	.	.	.	.	i
CC(=O)n1cc(Nc2ccccc2C(=O)O)c2ccccc21	?	3.3%	-2.9%	17.2%	3.8%	i
O=C(CNC(=O)c1ccc(F)cc1)OCc1cc(=O)n2nc(C3CC3)sc2n1	i	.	.	.	.	i
COc1ccc(NC(=O)C(C)N2c3cccc4cccc(c34)S2(=O)=O)cc1 (stereo not given)	i	-22.7%	3.7%	-18.0%	-19.8%	i
CN(C)CCCN(C(=O)c1ccc(S(=O)(=O)N2CCc3ccccc3C2)cc1)c1nc2c(F)cc(F)cc2s1	i	14.7%	3.66µM*	-7.5%	-23.5%	i
O=[N+]([O-])c1cc(Br)c(O)c(/C=N/Nc2nnnn2-c2cccc3ccccc23)c1	?	4.11µM*	13.8%	-16.9%	?	i
SMILES	KB-V1 MDR tox	MCF10A rereplic	SW480 rereplic	HT1080 IDH1KD tx	HT1080NT lethal	KB-3-1 tox
CC(Nc1nc(-c2ccncc2)nc2ccccc12)c1ccccc1 (stereo not given)	i	25.2%	?	-15.4%	-19.6%	i
CN(C)CCCNC1=CC(=O)OC12CCCCC2	i	2.5%	-2.4%	8.4%	2.5%	i
CCOC(=O)Nc1ccc2nc(N3CCCCCC3)sc2c1	?	14.6µM*	10.3µM*	8.2µM*	?	i
O=C(Nc1ccc(S(=O)(=O)N2CCOCC2)cc1)c1ccc(CN2CCc3ccccc3C2)cc1	2.91µM*	?	4.9%[9.22 µM]	20.6µM*	?	?
O=[N+]([O-])c1c(NCCCO)cc(N2CCCCCC2)c2nonc12	i	-0.4%	-6.1%	-2.5%	-12.0%	i
Cn1nnnc1Sc1ncnc2scc(-c3ccc(F)cc3)c12	?	?	10.3µM*	20.6µM*	?	8.2µM*!
COc1ccc(S(=O)(=O)N2CCCCCC2)cc1NC(=O)Cc1cc(OC)c(OC)c(OC)c1	2.31µM*	7.9%	-57.2%	-0.8%	0.9%	i
CC(C)(C)C(=O)CSc1nc2c(c(-c3cccs3)c1C#N)CCC2	i	4.11µM*	?	-0.1%	-1.2%	i
CCOc1cccc2sc(N(CCN(C)C)C(=O)c3cc4ccccc4cc3OC)nc12	i	22.3%	81.3%	20.6µM*	?	i
O=c1[nH]c(=S)[nH]c2n[nH]nc12	i	.	.	.	.	i
Cn1nnnc1Sc1ncnc2scc(-c3ccccc3)c12	?	?	16.4µM*	-22.9%	-4.4%	?
COc1ccc(CCc2ccc3ccccc3n2)cc1	i	18.4µM*	-1.8%	-26.2%	5.0%	i
COc1cccc(N2CCN(C(=O)c3cc4c(=O)n(Cc5cccs5)ccc4nc3C)CC2)c1	i	.	.	.	.	i
CCOc1ccc(S(=O)(=O)O)c2cccnc12	.	7.9%	-4.2%	.	.	.
CCc1ccc(-c2nc(CS(=O)CC(=O)NC3CC3)c(C)o2)cc1 (stereo not given)	i	0.8%	1.1%	-0.6%	-1.3%	i
CC1CN(CCCCOc2ccc(Cl)c3ccccc23)CC(C)O1 (stereo not given)	i	?	?	?	20.6µM*	i
Cc1ccc(NC(=O)C(=O)NCC(c2cccnc2)N2CCN(c3ccccc3F)CC2)cc1Cl (stereo not given)	i	.	.	.	.	i
CCCOc1c(Br)cc(C2C3=C(CCCC3=O)N(CC)C3=C2C(=O)CCC3)cc1OC	i	?	16.4µM*	?	-21.0%	i
COc1ccccc1OCCn1c(C(C)Oc2ccccc2)nc2ccccc21 (stereo not given)	i	.	.	.	.	i
COc1cc(O)c(C(CC(=O)N2CCOCC2)c2ccc(OC)c(OC)c2)c(OC)c1 (stereo not given)	i	.	.	.	.	i
